# Experimental data published in PubChem BioAssay (Tox21).
# Values without a mark were called inactive. Results filed as inconclusive are left out. A call without a number means that no potency is given here. Calls of active or inactive are those of the source. Unless noted, calls follow the shape of the dose curve; as a rule, active = well fitted curve in the direction sought with a large enough effect in the repeat runs; inconclusive = weak or mixed curves; inactive = no such curve, though single readings can be large; an effect the other way counts as inactive or inconclusive.
# Columns and labels:
# [1] = qHTS assay to identify small molecule agonists of H2AX (AID 1224845; active = well fitted activation curve with a large enough effect in the signal ratio in the repeat runs, not every such curve was filed as active; the % refers to the signal ratio)
# Method in brief: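 Wild-type CHO-K1 cells, plated overnight, exposed 3hr at 37C to 15 concentrations (0.76% DMSO final). Lysed, then HTRF anti-pH2AX (S139) cryptate and anti-H2AX-d2 antibodies, 24 hr room temperature; 665/620 nm emission read.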
# [2] = qHTS assay to identify small molecule agonists of H2AX - cell viability counter screen (AID 1224847; calls by dose curve; also: nearly all actives have a fitted effect of over 30% in size; also: potency is read from the fitted curve at half-maximal effect)
# Method in brief: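 Wild-type CHO-K1 cells (10% FBS medium) were plated overnight at 37C, exposed to compounds at 15 concentrations for 3 hr at 37C (0.76% DMSO final), and viability was read as CellTiter-Glo luminescence after 30 min at room temperature.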
# [3] = qHTS RealTime-Glo MT Cell Viability Assay in HepG2 cells - 24 hour (AID 1224867); also: nearly all actives have a fitted effect of over 50% in size
# Method in brief: (§1)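 HepG2 cells were seeded at 600 cells/well together with NanoLuc luciferase and a cell-permeant prosubstrate, preincubated 5 h at 37 C/5% CO2, then pin-dosed with compounds in DMSO. Nonlytic luminescence from viable cells was read at each time point.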
# [4] = qHTS RealTime-Glo MT Cell Viability Assay in HEK293 cells - 32 hour (AID 1224868); also: nearly all actives have a fitted effect of over 50% in size; also: potency is read from the fitted curve at half-maximal effect
# Method in brief: (§2)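 HEK293 cells were seeded at 600 cells/well together with NanoLuc luciferase and cell-permeant prosubstrate, preincubated 5 h at 37 C/5% CO2, then given compound in DMSO by pintool. Luminescence from viable-cell prosubstrate reduction was read repeatedly over 40 h.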
# [5] = A CellTox Green Cytotoxicity Assay to monitor cytotoxicity in HEK293 cells - 0 hour (AID 1224869); also: nearly all actives have a fitted effect of over 50% in size
# Method in brief: (§3)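 Cells (HEK293, 600/well) and dye reagent are dispensed together. After 5 h at 37 C, 23 nL compound is pinned in. Plates stay at 37 C for 40 h with fluorescence read at 0h, 8h, 16h, 24h, 32h and 40h.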
# [6] = qHTS RealTime-Glo MT Cell Viability Assay in HepG2 cells - 40 hour (AID 1224870); also: nearly all actives have a fitted effect of over 50% in size
# Method in brief: (§4)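 HepG2 cells (600/well) mixed with RealTime-Glo MT reagent, settled 5 h at 37 C/5% CO2 before compound addition. Nonlytic NanoLuc luminescence from viable-cell prosubstrate reduction read repeatedly during 40 h treatment at 37 C.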
# [7] = A CellTox Green Cytotoxicity Assay to monitor cytotoxicity in HEK293 cells - 40 hour (AID 1224871); also: nearly all actives have a fitted effect of over 45% in size
# Method in brief: as §3
# [8] = qHTS RealTime-Glo MT Cell Viability Assay in HEK293 cells - 16 hour (AID 1224872); also: nearly all actives have a fitted effect of over 50% in size; also: potency is read from the fitted curve at half-maximal effect
# Method in brief: as §2
# [9] = qHTS RealTime-Glo MT Cell Viability Assay in HepG2 cells - 8 hour (AID 1224873); also: nearly all actives have a fitted effect of over 55% in size
# Method in brief: as §4
# [10] = qHTS RealTime-Glo MT Cell Viability Assay in HEK293 cells - 40 hour (AID 1224874); details: RealTime-Glo luminescence; max response: hits give low values; also: nearly all actives have a fitted effect of over 50% in size; also: potency is read from the fitted curve at half-maximal effect
# Method in brief: (§5)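 Real-time viability in HEK293: signal arises when living cells convert a prosubstrate for NanoLuc in the medium, so luminescence tracks viable cell number. Compound (23 nL, DMSO) added 5 h post-seeding; kinetic reads at 0–40 h, 37 C.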
# [11] = A CellTox Green Cytotoxicity Assay to monitor cytotoxicity in HEK293 cells - 24 hour (AID 1224875); also: nearly all actives have a fitted effect of over 45% in size
# Method in brief: as §3
# [12] = A CellTox Green Cytotoxicity Assay to monitor cytotoxicity in HepG2 cells - 16 hour (AID 1224876); also: nearly all actives have a fitted effect of over 45% in size; also: potency is read from the fitted curve at half-maximal effect
# Method in brief: (§6)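 Cells and non-lytic dye reagent are dispensed together (600 HepG2 cells/well) and incubated 5 h before DMSO compound transfer. Kinetic fluorescence is then recorded in the same wells during 40 h at 37 C.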
# [13] = A CellTox Green Cytotoxicity Assay to monitor cytotoxicity in HepG2 cells - 24 hour (AID 1224878); also: nearly all actives have a fitted effect of over 45% in size; also: potency is read from the fitted curve at half-maximal effect
# Method in brief: as §6
# [14] = A CellTox Green Cytotoxicity Assay to monitor cytotoxicity in HepG2 cells - 40 hour (AID 1224879); also: nearly all actives have a fitted effect of over 40% in size; also: potency is read from the fitted curve at half-maximal effect
# Method in brief: as §6
# [15] = qHTS RealTime-Glo MT Cell Viability Assay in HEK293 cells - 0 hour (AID 1224880)
# Method in brief: as §5
# [16] = A CellTox Green Cytotoxicity Assay to monitor cytotoxicity in HEK293 cells - 32 hour (AID 1224881); also: nearly all actives have a fitted effect of over 40% in size
# Method in brief: as §3
# [17] = qHTS assay to identify small molecule agonists of the estrogen related receptor (ERR) signaling pathway from Tox21 library (AID 1224849; calls by dose curve; also: nearly all actives have a fitted effect of over 15% in size); details: ERR reporter cell line, ONE-Glo luciferase, 18 h; at 92.4 µM (top of the series) unless noted
# Method in brief: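 Cells carrying the ERR reporter were plated and allowed to settle for 6 h, exposed to library compounds for 18 h at 37 C, then lysed with ONE-Glo and luminescence measured.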
# [18] = qHTS RealTime-Glo MT Cell Viability Assay in HepG2 cells - 32 hour (AID 1224877); also: nearly all actives have a fitted effect of over 55% in size
# Method in brief: as §1
# [19] = qHTS assay to identify small molecule agonists of the hypoxia (HIF-1) signaling pathway (AID 1224846; active = well fitted activation curve with a large enough effect in the signal ratio in the repeat runs, not every such curve was filed as active; the % refers to the signal ratio)
# Method in brief: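 Compounds from the Tox21 10K library, dissolved in DMSO, are tested for induction of a hypoxia response element–controlled beta-lactamase reporter in ME-180 cells. Exposure lasts 17 hrs at 37C after a 5 hr settling period, followed by CCF4-AM FRET substrate.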
# [20] = qHTS assay to identify small molecule antagonists of the estrogen related receptor (ERR) signaling pathway from Tox21 library (AID 1224848); also: nearly all actives have a fitted effect of over 50% in size
# Method in brief: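 Compounds dissolved in DMSO are pin-transferred onto ERR reporter cells (2,000 per well) that have settled for 6 h at 37 C. Plates then incubate 18 h at 37 C before ONE-Glo luciferase reagent and a luminescence read 30 min later.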
smiles,measurement,setting,value
O=C(O)C1(C(=O)O)CCC1.[NH2-].[NH2-].[Pt+2],Potency,[1],inactive
same,Potency,[2],inactive
same,Potency,[3],inactive
same,Potency,[4],inactive
same,Potency,[5],inactive
same,Potency,[6],inactive
same,Potency,[7],inactive
same,Potency,[8],inactive
same,Potency,[9],inactive
same,max response,[10],-1.65%
same,Potency,[11],inactive
same,Potency,[12],inactive
same,Potency,[13],inactive
same,Potency,[14],inactive
same,Potency,[15],inactive
same,Potency,[16],inactive
c1cc(CCCc2ccncc2)ccn1,Potency,[1],inactive
same,Potency,[2],inactive
same,"activity change, positive = activation",[17],-26.9%
same,Potency,[3],inactive
same,Potency,[4],inactive
same,Potency,[5],inactive
same,Potency,[6],inactive
same,Potency,[7],inactive
same,Potency,[8],inactive
same,Potency,[9],inactive
same,max response,[10],-17.4%
same,Potency,[11],inactive
same,Potency,[12],inactive
same,Potency,[18],inactive
same,Potency,[13],inactive
same,Potency,[14],inactive
same,Potency,[16],inactive
C#C[C@]1(O)CC[C@H]2[C@@H]3CCc4cc(OC5CCCC5)ccc4[C@H]3CC[C@@]21C,Potency,[1],inactive
same,Potency,[2],49.2 µM (active)
same,Potency,[5],inactive
same,Potency,[6],inactive
same,Potency,[10],23.9 µM (active)
same,Potency,[11],inactive
same,Potency,[16],inactive
CNCCCN1c2ccccc2CCc2ccccc21,Potency,[1],inactive
same,Potency,[2],inactive
same,Potency,[5],inactive
same,Potency,[11],inactive
same,Potency,[12],26.8 µM (active)
same,Potency,[13],26.8 µM (active)
same,Potency,[14],26.8 µM (active)
same,Potency,[15],inactive
CCOc1ccc(N)c([N+](=O)[O-])c1,Potency,[19],inactive
same,Potency,[2],inactive
same,Potency,[20],inactive
same,"activity change, positive = activation",[17],-0.453%
same,Potency,[3],inactive
same,Potency,[5],inactive
same,Potency,[6],inactive
same,Potency,[7],inactive
same,Potency,[9],inactive
same,Potency,[11],inactive
same,Potency,[12],inactive
same,Potency,[18],inactive
same,Potency,[14],inactive
same,Potency,[15],inactive
same,Potency,[16],inactive
CCCNCC(O)COc1ccccc1C(=O)CCc1ccccc1 (centres undefined),Potency,[1],inactive
same,Potency,[3],inactive
same,Potency,[4],2.39 µM (active)
same,Potency,[5],inactive
same,Potency,[6],inactive
same,Potency,[7],inactive
same,Potency,[8],2.13 µM (active)
same,Potency,[9],inactive
same,Potency,[10],2.39 µM (active)
same,Potency,[11],inactive
same,Potency,[18],inactive
same,Potency,[16],inactive
CCCCCCCC#N,Potency,[19],inactive
same,Potency,[2],inactive
same,Potency,[20],inactive
same,"activity change, positive = activation",[17],2.85%
same,Potency,[3],inactive
same,Potency,[5],inactive
same,Potency,[6],inactive
same,Potency,[7],inactive
same,Potency,[8],inactive
same,Potency,[9],inactive
same,max response,[10],-4.16%
same,Potency,[11],inactive
same,Potency,[12],inactive
same,Potency,[18],inactive
same,Potency,[13],inactive
same,Potency,[14],inactive
same,Potency,[15],inactive
same,Potency,[16],inactive
O=C(Nc1ccccc1)c1ccccc1O,Potency,[1],inactive
same,"activity change, positive = activation",[17],-30.7%
same,Potency,[3],inactive
same,Potency,[5],inactive
same,Potency,[7],inactive
same,Potency,[8],inactive
same,Potency,[9],inactive
same,Potency,[11],inactive
same,Potency,[12],inactive
same,Potency,[13],inactive
same,Potency,[15],inactive
same,Potency,[16],inactive
COc1cccc(N(C)C(=S)Oc2ccc3c(c2)CCCC3)n1,Potency,[1],inactive
same,Potency,[2],inactive
same,Potency,[3],inactive
same,Potency,[5],inactive
same,Potency,[6],inactive
same,Potency,[7],inactive
same,Potency,[8],inactive
same,Potency,[9],inactive
same,max response,[10],-20.4%
same,Potency,[11],inactive
same,Potency,[18],inactive
same,Potency,[13],inactive
same,Potency,[14],inactive
same,Potency,[16],inactive
